Reference: PubChem BioAssay (EPA / NIEHS)
Results filed as inconclusive are left out. The source holds several records for some structures; these can differ, active in one and inactive in another. Calls of active or inactive are those of the source. The calls were made as follows, unless noted: active = hit-call score of the fitted dose curve at least 0.9, where 1 is the maximum; inconclusive = response in the unintended direction; inactive = score below 0.9.

Key:
[1] = ATG_TCF_b_cat_CIS: Attagene CIS-FACTORIAL HepG2 Assay for human T-Cell-Factor with beta-catenin (TCF/b-cat) (AID 2282965; active = hit-call score of the fitted dose curve at least 0.9, where 1 is the maximum; inactive = score below 0.9); details: HepG2 TCF/beta-catenin cis-reporter transcription, actives raise or lower the signal
Outline: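 HepG2 cells transiently transfected with multiple cis-promoter-regulated reporter transcription units, so endogenous transcription factor activity is measured. Reporter mRNA read 24 hours after dosing by RT-PCR, fluorescent labelling and capillary electrophoresis; bidirectional fitting against DMSO.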

[2] = ATG_TAL_CIS: Attagene CIS-FACTORIAL HepG2 Assay for human TAL Basal Promoter (AID 2282966; active = hit-call score of the fitted dose curve at least 0.9, where 1 is the maximum; inactive = score below 0.9;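 also: background control endpoint measuring basal TAL promoter reporter mRNA not a specific factor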); details: HepG2 Attagene cis-factorial TAL promoter reporter; actives raise or lower the signal
Outline: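 Transiently transfected HepG2 (cis-regulated reporter units), 24 h treatment, mRNA read by fluorescent CE after RT-PCR; bidirectional fit, DMSO baseline.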

[3] = ATG_TGFb_CIS: Attagene CIS-FACTORIAL HepG2 Assay for human Transforming Growth Factor (TGF) (AID 2282967; active = hit-call score of the fitted dose curve at least 0.9, where 1 is the maximum; inactive = score below 0.9); details: HepG2 Attagene CIS TGFb reporter, mRNA transcription; actives raise or lower the signal
Outline: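 Cells were dosed for 24 hours, after which total RNA was reverse-transcribed and reporter sequences amplified, labeled and sized by capillary electrophoresis. Activity was fitted in both directions against DMSO.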

[4] = ATG_VDRE_CIS: Attagene CIS-FACTORIAL HepG2 Assay for human Vitamin D Receptor Element (VDRE) (AID 2282968; active = hit-call score of the fitted dose curve at least 0.9, where 1 is the maximum; inactive = score below 0.9); details: HepG2 VDRE cis-reporter transcription, actives raise or lower the signal
Outline: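 Transfected HepG2 reporter cells, chemical treatment 24 h. RNA isolated, cDNA amplified with reporter-specific primers, products analysed by capillary electrophoresis. Endpoint fitted in both directions versus DMSO.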

[5] = biological target: Estrogen receptor (Homo sapiens) (UniProt P03372); assay: ATG_ERa_TRANS: Attagene TRANS-FACTORIAL HepG2 Assay for human Estrogen Receptor alpha (ERa) (AID 2282970); details: HepG2 Attagene TRANS ERa GAL4 reporter, mRNA
Estrogen receptor (Homo sapiens), sequence (P03372 whole entry, looked up, the tested form may be a part): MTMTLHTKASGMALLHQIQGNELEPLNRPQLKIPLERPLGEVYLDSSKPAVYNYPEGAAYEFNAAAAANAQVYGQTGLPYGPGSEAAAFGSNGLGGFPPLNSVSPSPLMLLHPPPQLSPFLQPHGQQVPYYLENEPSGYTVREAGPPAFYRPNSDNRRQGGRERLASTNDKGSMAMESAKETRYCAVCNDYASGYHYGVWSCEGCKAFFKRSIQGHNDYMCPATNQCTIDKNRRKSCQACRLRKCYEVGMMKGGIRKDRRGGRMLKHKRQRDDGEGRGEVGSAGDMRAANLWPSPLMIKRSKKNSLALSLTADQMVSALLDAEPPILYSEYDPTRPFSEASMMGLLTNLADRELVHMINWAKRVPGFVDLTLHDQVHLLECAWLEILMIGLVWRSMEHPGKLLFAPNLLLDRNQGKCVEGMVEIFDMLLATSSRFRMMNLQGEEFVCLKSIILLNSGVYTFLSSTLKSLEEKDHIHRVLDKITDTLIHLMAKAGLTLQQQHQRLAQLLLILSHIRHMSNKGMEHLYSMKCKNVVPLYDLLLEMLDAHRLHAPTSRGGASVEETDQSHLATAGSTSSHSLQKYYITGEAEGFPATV
Outline: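 One of 30 multiplexed endpoints from a HepG2 TRANS system, this one reports ERa-Gal4-driven reporter mRNA. Transcripts were quantified 24 hours post-dosing by fluorescent RT-PCR and capillary electrophoresis, with activity scored as induction over DMSO.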

[6] = biological target: Steroid hormone receptor ERR1 (Homo sapiens) (UniProt P11474); assay: ATG_ERRa_TRANS: Attagene TRANS-FACTORIAL HepG2 Assay for human Estrogen-Related Receptor alpha (ERRa) (AID 2282971); details: HepG2 Attagene TRANS reporter, ERRa transactivation
Outline: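 HepG2 cells transiently transfected with multiplexed GAL4-UAS reporter units reading chimeric ERRa-Gal4 activity; 24 h compound exposure. Reporter mRNA measured by RT-PCR, 6-FAM labelling, HpaI digest and capillary electrophoresis; gain of signal fitted versus DMSO baseline.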

[7] = biological target: X-box-binding protein 1 (Homo sapiens) (UniProt P17861); assay: ATG_Xbp1_CIS: Attagene CIS-FACTORIAL HepG2 Assay for human X-box Binding Protein 1 (XBP1) (AID 2282972; active = hit-call score of the fitted dose curve at least 0.9, where 1 is the maximum; inactive = score below 0.9); details: HepG2 XBP1 cis-element reporter, Attagene multiplex; actives raise or lower the signal
X-box-binding protein 1 (Homo sapiens), sequence (P17861 whole entry, looked up): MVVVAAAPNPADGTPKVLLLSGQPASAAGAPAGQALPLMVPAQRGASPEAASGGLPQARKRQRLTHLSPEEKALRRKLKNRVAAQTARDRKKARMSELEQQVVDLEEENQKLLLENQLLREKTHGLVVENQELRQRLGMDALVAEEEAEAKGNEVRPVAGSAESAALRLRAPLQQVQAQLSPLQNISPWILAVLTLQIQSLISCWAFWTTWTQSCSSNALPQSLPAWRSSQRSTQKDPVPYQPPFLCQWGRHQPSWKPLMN
Outline: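 Reporter transcripts were quantified by RT-PCR with fluorescent primer extension and capillary electrophoresis after 24 h chemical exposure. Cells: transiently transfected HepG2 carrying cis-regulated reporter constructs; data fitted bidirectionally relative to DMSO.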

[8] = ATG_M_19_TRANS: Attagene TRANS-FACTORIAL HepG2 Assay for M19 Transcription Factor (Internal Marker) (AID 2282974); details: HepG2 Attagene TRANS-FACTORIAL M19 internal marker reporter
Outline: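 Using RT-PCR and capillary electrophoresis, reporter mRNA from transiently transfected human HepG2 cells was quantified following 24 h exposure; activity was fitted in the positive direction against DMSO.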

[9] = ATG_GAL4_TRANS: Attagene TRANS-FACTORIAL HepG2 Assay for GAL4 (Internal Marker) (AID 2282976); details: HepG2 Attagene TRANS GAL4 internal marker reporter
Outline: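 HepG2 cells transiently transfected with multiplexed GAL4-UAS reporter constructs were dosed for 24 h. Reporter mRNA was measured by RT-PCR, 6-FAM primer extension, HpaI digestion and capillary electrophoresis, and gain of signal was fitted relative to DMSO.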

[10] = biological target: Glucocorticoid receptor (Homo sapiens) (UniProt P04150); assay: ATG_GR_TRANS: Attagene TRANS-FACTORIAL HepG2 Assay for human Glucocorticoid Receptor (GR) (AID 2282978); details: HepG2 Attagene TRANS GR reporter, mRNA transcription;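 also: activators score as hits since higher reporter transcript over DMSO is fitted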
Glucocorticoid receptor (Homo sapiens), sequence (P04150 whole entry, looked up, the tested form may be a part): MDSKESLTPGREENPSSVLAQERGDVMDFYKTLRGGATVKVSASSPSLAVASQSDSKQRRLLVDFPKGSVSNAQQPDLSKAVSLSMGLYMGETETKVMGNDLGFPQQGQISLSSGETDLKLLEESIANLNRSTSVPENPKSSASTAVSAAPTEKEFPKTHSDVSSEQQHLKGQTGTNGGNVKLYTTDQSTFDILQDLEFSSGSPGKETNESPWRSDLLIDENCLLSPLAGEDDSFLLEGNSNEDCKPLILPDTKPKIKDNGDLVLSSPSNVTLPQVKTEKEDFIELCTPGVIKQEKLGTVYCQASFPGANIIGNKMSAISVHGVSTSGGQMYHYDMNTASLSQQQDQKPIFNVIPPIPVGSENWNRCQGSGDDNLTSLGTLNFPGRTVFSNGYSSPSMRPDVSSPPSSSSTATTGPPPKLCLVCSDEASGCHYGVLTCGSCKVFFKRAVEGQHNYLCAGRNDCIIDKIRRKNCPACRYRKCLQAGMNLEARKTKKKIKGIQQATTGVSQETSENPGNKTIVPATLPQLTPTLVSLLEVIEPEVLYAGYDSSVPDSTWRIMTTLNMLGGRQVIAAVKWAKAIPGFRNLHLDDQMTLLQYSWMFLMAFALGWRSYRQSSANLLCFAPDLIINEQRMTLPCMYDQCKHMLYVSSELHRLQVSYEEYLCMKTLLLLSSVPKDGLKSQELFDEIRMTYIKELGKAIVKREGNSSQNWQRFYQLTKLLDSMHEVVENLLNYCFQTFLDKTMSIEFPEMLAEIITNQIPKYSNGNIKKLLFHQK
Outline: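 Exogenous NR-GAL4 fusion activity was assessed through induced GAL4-UAS reporter transcripts in transfected human HepG2 cells, quantified after 24 h by RT-PCR and fluorescent capillary electrophoresis with DMSO as baseline.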

[11] = biological target: Bile acid receptor (Homo sapiens) (UniProt Q96RI1); assay: ATG_FXR_TRANS: Attagene TRANS-FACTORIAL HepG2 Assay for Farnesoid X Receptor (FXR) (AID 2282979); details: HepG2 Attagene TRANS FXR-GAL4 reporter transcription;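 also: hits raise reporter mRNA above DMSO so AC50 marks FXR activation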
Bile acid receptor (Homo sapiens), sequence (Q96RI1 whole entry, looked up, the tested form may be a part): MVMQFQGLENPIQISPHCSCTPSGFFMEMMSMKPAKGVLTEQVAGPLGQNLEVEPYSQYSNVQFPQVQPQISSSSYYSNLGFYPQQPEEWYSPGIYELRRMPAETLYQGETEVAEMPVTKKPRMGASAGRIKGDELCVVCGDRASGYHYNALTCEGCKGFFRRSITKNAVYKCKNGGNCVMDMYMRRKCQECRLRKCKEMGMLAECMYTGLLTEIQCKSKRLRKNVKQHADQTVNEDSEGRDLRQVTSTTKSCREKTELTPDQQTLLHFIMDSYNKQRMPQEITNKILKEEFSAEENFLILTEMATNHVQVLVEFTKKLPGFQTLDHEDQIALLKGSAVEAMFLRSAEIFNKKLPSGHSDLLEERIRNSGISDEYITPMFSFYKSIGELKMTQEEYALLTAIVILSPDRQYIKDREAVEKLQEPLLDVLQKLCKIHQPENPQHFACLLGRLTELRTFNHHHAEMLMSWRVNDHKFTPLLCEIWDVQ
Outline: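 HepG2 cells transiently transfected with reporter constructs in which a chimeric FXR-GAL4 protein drives a GAL4-UAS reporter; 24 h compound exposure. Reporter mRNA measured by RT-PCR, FAM labelling, HpaI digestion and capillary electrophoresis; gain-of-signal versus DMSO.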

[12] = biological target: Oxysterols receptor LXR-alpha (Homo sapiens) (UniProt Q13133); assay: ATG_LXRa_TRANS: Attagene TRANS-FACTORIAL HepG2 Assay for human Liver X Receptor alpha (LXRa) (AID 2282980); details: HepG2 Attagene TRANS reporter, LXRa transactivation
Oxysterols receptor LXR-alpha (Homo sapiens), sequence (Q13133 whole entry, looked up, the tested form may be a part): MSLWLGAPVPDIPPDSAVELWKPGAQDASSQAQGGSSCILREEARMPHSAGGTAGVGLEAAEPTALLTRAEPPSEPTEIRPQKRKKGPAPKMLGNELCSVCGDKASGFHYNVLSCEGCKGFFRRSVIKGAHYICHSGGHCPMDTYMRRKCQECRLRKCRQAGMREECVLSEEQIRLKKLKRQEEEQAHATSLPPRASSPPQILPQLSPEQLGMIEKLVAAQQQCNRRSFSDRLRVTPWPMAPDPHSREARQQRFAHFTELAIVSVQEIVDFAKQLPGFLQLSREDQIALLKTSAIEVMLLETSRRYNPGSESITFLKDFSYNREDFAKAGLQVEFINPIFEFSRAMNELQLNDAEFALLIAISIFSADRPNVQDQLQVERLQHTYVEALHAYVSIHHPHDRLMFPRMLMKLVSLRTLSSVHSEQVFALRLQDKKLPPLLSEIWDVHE
Outline: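 HepG2 cells were transiently transfected with multiplexed reporter units driven by chimeric LXRa–GAL4 fusion proteins, then dosed for 24 h. Reporter mRNA was quantified by RT-PCR, fluorescent labelling and capillary electrophoresis; gain of signal fitted against DMSO baseline.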

[13] = biological target: Oxysterols receptor LXR-beta (Homo sapiens) (UniProt P55055); assay: ATG_LXRb_TRANS: Attagene TRANS-FACTORIAL HepG2 Assay for human Liver X Receptor beta (LXRb) (AID 2282981); details: HepG2 Attagene TRANS GAL4-LXRb reporter, mRNA
Oxysterols receptor LXR-beta (Homo sapiens), sequence (P55055 whole entry, looked up, the tested form may be a part): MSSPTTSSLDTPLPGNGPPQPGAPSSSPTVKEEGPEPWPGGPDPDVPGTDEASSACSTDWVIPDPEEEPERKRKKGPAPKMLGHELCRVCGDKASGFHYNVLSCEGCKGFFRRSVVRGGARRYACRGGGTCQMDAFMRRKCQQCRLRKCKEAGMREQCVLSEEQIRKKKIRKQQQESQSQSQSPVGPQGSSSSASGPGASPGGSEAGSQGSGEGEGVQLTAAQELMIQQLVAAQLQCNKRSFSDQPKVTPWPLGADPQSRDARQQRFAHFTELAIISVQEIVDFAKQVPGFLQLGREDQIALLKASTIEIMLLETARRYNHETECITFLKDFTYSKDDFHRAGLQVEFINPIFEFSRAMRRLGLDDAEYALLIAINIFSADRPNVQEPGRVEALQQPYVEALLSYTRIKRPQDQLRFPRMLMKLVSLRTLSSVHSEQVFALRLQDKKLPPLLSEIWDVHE
Outline: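 Liver-derived HepG2 cells transfected with Gal4-responsive reporters were dosed for 24 h. Activation was scored as rise in reporter mRNA, by RT-PCR and capillary electrophoresis, above DMSO baseline.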

[14] = biological target: Hepatocyte nuclear factor 4-alpha (Homo sapiens) (UniProt P41235); assay: ATG_HNF4a_TRANS: Attagene TRANS-FACTORIAL HepG2 Assay for human Hepatocyte Nuclear Factor 4 alpha (HNF4a) (AID 2282982); details: HepG2 HNF4a transactivation reporter, mRNA readout
Outline: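 Using HepG2 liver cells transfected with GAL4-UAS reporter units, chemical-induced mRNA increases were assessed after 24 hours. Fluorescent RT-PCR fragments were separated by capillary electrophoresis and compared with DMSO negative controls.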

[15] = ATG_M_06_TRANS: Attagene TRANS-FACTORIAL HepG2 Assay for M06 Transcription Factor (Internal Marker) (AID 2282983); details: HepG2 Attagene TRANS M06 internal marker reporter;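 also: reporter transcript level by RT-PCR then capillary electrophoresis fluorescence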
Outline: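 In this multiplexed HepG2 system, compounds are incubated 24 h with cells carrying GAL4-UAS reporter units. Reporter RNA is amplified and resolved by capillary electrophoresis, and induction is scored against DMSO.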

[16] = ATG_M_32_TRANS: Attagene TRANS-FACTORIAL HepG2 Assay for M32 Transcription Factor (Internal Marker) (AID 2282984); details: HepG2 Attagene TRANS M32 internal marker reporter;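 also: transcript level of a background control reporter unit measured by RT-PCR and capillary electrophoresis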
Outline: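 Fluorescence-detected mRNA induction, HepG2 liver cells, 24 h after dosing. Multiple GAL4-UAS reporter units introduced by transient transfection; background-control endpoint analysed for gain of signal against DMSO.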

[17] = biological target: Transcriptional activator Myb (Homo sapiens) (UniProt P10242); assay: ATG_Myb_CIS: Attagene CIS-FACTORIAL HepG2 Assay for human Myeloblastosis (Myb) Proto-Oncogene Transcription Factor (AID 2282986; active = hit-call score of the fitted dose curve at least 0.9, where 1 is the maximum; inactive = score below 0.9); details: HepG2 Attagene CIS-FACTORIAL Myb reporter transcription; actives raise or lower the signal
Transcriptional activator Myb (Homo sapiens), sequence (P10242 whole entry, looked up): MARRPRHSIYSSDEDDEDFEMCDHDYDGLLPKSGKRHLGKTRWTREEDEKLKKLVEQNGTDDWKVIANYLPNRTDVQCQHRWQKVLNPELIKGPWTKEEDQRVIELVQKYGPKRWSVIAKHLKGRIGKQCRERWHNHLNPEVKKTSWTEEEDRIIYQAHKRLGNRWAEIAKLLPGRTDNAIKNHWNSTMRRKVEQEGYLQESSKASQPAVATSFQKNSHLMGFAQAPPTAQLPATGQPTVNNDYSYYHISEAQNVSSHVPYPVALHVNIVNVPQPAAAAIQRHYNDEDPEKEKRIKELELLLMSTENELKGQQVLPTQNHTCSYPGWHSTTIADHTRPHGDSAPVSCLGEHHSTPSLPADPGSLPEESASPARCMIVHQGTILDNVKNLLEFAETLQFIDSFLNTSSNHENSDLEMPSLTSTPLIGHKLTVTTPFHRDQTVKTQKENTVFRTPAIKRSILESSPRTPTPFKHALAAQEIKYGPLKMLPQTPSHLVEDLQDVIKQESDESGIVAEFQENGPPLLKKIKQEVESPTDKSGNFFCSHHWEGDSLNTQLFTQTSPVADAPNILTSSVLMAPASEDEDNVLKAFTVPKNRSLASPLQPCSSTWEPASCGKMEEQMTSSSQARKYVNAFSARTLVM
Outline: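 In this HepG2 transient-transfection format, cis-regulated reporter mRNA is quantified 24 h post-dosing by RT-PCR with capillary electrophoresis, fitted bidirectionally to DMSO baseline.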

[18] = biological target: Nuclear receptor subfamily 1 group I member 3 (Homo sapiens) (UniProt Q14994); assay: ATG_CAR_TRANS: Attagene TRANS-FACTORIAL HepG2 Assay for human Constitutive Androstane Receptor (CAR) (AID 2282969); details: HepG2 Attagene TRANS-FACTORIAL CAR reporter;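 also: activators raise reporter mRNA above DMSO so AC50 marks induction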
Nuclear receptor subfamily 1 group I member 3 (Homo sapiens), sequence (Q14994 whole entry, looked up, the tested form may be a part): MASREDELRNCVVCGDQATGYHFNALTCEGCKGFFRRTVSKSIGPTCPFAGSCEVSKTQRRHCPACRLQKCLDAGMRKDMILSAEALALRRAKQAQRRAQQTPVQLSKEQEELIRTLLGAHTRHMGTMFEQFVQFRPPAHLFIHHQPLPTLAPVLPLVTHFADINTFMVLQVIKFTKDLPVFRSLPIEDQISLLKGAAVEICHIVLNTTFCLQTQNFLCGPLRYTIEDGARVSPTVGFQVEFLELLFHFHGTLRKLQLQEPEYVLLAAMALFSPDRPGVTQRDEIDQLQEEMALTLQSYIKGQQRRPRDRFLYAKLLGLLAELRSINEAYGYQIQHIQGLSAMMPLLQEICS
Outline: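 Steps: transient transfection of HepG2 with multiple GAL4-UAS reporter units; 24 h compound incubation; RNA isolation, RT-PCR, 6-FAM primer extension, HpaI digest; capillary electrophoresis. Gain-of-signal relative to DMSO negative control.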

[19] = biological target: Nuclear receptor subfamily 4 group A member 2 (Homo sapiens) (UniProt P43354); assay: ATG_NURR1_TRANS: Attagene TRANS-FACTORIAL HepG2 Assay for human Nuclear Receptor Related Protein 1 (NURR1) (AID 2282985); details: HepG2 Attagene TRANS reporter, mRNA readout
Nuclear receptor subfamily 4 group A member 2 (Homo sapiens), sequence (P43354 whole entry, looked up, the tested form may be a part): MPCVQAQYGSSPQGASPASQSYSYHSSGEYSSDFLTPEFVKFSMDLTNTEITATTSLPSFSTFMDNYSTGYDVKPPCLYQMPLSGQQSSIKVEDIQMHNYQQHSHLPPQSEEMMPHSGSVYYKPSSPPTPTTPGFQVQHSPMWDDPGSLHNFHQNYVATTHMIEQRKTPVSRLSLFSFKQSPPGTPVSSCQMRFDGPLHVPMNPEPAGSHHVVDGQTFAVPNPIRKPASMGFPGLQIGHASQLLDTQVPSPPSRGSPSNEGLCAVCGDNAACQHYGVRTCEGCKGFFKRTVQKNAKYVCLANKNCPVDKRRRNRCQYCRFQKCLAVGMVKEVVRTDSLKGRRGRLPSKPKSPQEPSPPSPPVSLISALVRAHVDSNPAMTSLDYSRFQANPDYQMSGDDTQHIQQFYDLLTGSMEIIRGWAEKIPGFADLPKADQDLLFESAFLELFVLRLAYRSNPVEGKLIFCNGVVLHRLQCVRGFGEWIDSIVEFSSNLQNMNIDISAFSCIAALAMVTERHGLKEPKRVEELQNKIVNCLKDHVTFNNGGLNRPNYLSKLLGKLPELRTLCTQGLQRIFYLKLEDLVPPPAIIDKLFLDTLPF
Outline: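 Chimeric NR-Gal4 proteins were expressed in human HepG2 cells bearing GAL4-UAS reporter units, and induced reporter mRNA was quantified 24 h post-dosing by RT-PCR and capillary electrophoresis.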

[20] = biological target: Estrogen-related receptor gamma (Homo sapiens) (UniProt P62508); assay: ATG_ERRg_TRANS: Attagene TRANS-FACTORIAL HepG2 Assay for human Estrogen-Related Receptor gamma (ERRg) (AID 2282977); details: HepG2 Attagene TRANS reporter, ERRg transactivation;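 also: hits increase reporter signal over DMSO so potencies reflect activators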
Outline: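 Readout: fluorescent reporter-mRNA fragments resolved by capillary electrophoresis after RT-PCR and HpaI cut. Cells: transiently transfected HepG2 carrying GAL4-UAS reporters driven by exogenous NR-Gal4 chimeras, dosed 24 h. Activity fitted upward relative to DMSO baseline.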

Measured: AC50

O=C(O)C(F)(OC(F)(F)C(F)(OC(F)(F)C(F)(F)C(F)(F)F)C(F)(F)F)C(F)(F)F (centres undefined)
inactive: [1] | [2] | [3] | [4] | [5] | [6] | [7] | [8] | [9] | [10] | [11] | [12] | [13] | [14] | [15] | [16] | [17]
active: [5] 18.4 µM

Nc1ccc([N+](=O)[O-])cc1O
inactive: [1] | [2] | [3] | [4] | [18] | [5] | [7] | [8] | [9] | [11] | [12] | [15] | [16] | [19] | [17]

O=C(O)C(F)(OC(F)(F)C(F)(OC(F)(F)C(F)(OC(F)(F)C(F)(F)C(F)(F)F)C(F)(F)F)C(F)(F)F)C(F)(F)F (centres undefined)
inactive: [1] | [2] | [3] | [4] | [18] | [5] | [7] | [8] | [20] | [10] | [11] | [12] | [13] | [15] | [19] | [17]

COC(=O)CCC(F)(F)C(F)(F)C(F)(F)C(F)(F)F
inactive: [1] | [2] | [3] | [4] | [18] | [7] | [8] | [9] | [11] | [15] | [17]
active: [5] 5.85 µM
